Bioassay records: PubChem BioAssay, National Center for Advancing Translational Sciences (NCATS)
Rows were chosen to be rich in hits. Some 7.9% of all compounds tested hit in one or more screens of this group.
MARV entry inh = inhibitors of Marburg virus binding or cell entry | 1.8% of 300,000 active | AID 540276 | Potency, µM (top dose mostly 37.8 µM), most hits filed as inhibitors | Marburg virus pseudotyped entry inhibition, cell reporter; calls by dose curve; tested in HEK293 cells
FMDV antiviral = blocks foot and mouth disease virus. AID 1159524. FMDV antiviral cell-based qHTS. Potency, µM (doses to about 57.9 µM), most hits filed as inhibitors. 1.2% of 410,000 active; calls by dose curve; tested in HEK293T cells; further: read-out not given here; nearly all actives have a fitted effect of over 45% in size
HCMV antiviral = blocks human cytomegalovirus replication. 4.5% of 410,000 active. HFF cells, HCMV-luciferase reporter, 72 h; hits give low values. activity change, negative = inhibition, % at 57.5 µM; in the data active means activity change below about -60%; inconclusive means no clear call, values can overlap the other calls; inactive means above about -39%
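Inhibition of viral replication was scored as loss of reporter luminescence in HFFs infected with HCMV-luciferase (MOI 1 PFU/cell) for 72 h; compounds tested at 2 doses, normalized to buffer and Salinomycin controls.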
LASV entry inh = inhibitors of Lassa virus binding or cell entry. AID 540256. Lassa virus pseudotype entry inhibition, cell reporter. Potency, µM (titrated, usually from 37.9 µM), actives largely listed as inhibitors. 1.2% of 300,000 active; calls by dose curve; tested in HEK293 cells; further: nearly all actives have a fitted effect of over 50% in size
HCV inhibitor = blocks hepatitis C virus | Potency, µM (top dose mostly 41.8 µM), most hits filed as inhibitors | 3.4% of 340,000 active | Huh7.5.1 HCVcc-Cre infection, luciferase reporter, 44 h; active means well fitted inhibition curve with a large enough effect; inconclusive means small, poorly fitted or top-dose-only effect, or another doubt; inactive means no such curve, though single readings can be large or run the other way
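Cells (1,000/well) were plated 4 h before compound, then infected with HCVcc-Cre virus (~0.5 moi). After 44 h further culture, infection was read as luciferase luminescence following a 15 min substrate incubation at room temperature.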
Hits are given with their value; – = inactive; ? = inconclusive; · = not tested or not shown; [ ] = dose if it differs, or a comment.

SMILES | MARV entry inh | FMDV antiviral | HCMV antiviral | LASV entry inh | HCV inhibitor
COc1cccc(CN2CCc3nnc(CCc4ccccc4)n3CC2)c1OC | · | – | · | · | ·
COCc1ccc(-c2c(-c3cc(OC)cc(OC)c3)oc(=O)c3cc(OC)c(OC)cc23)cc1 | · | – | – | · | ?
CCc1ccc(NS(=O)(=O)c2ccc3oc(=O)ccc3c2)cc1 | ? | – | -66 | – | –
Cc1ccc[n+](C2=C([O-])c3ccccc3C(=O)C2=O)c1 | · | · | – | · | ·
COc1ccc(-c2[nH]ncc2N=Nc2cc(C)cc(C)c2)cc1 | ? | – | – | ? | 2.24µM
O=C(NNC(=O)c1ccccn1)c1cccc([N+](=O)[O-])c1 | – | – | – | · | –
O=C(O)c1ncn(Cc2ccc(Br)cc2)c1C(=O)O | ? | 35.5µM | ? | – | –
O=C1Cc2ccccc2Sc2cc(OCCCN3CCCCC3)ccc21 | ? | – | – | ? | ?
CCn1nc(C)cc1C(=O)N1CCCC(N(C)CCc2ccc(OC)c(OC)c2)C1 (stereo not given) | – | – | – | – | –
COc1ccc(-c2nc3ccc(C)cn3c2Nc2ccc3c(c2)OCO3)cc1 | ? | – | -106.2 | – | ·
CCCCn1nnnc1SCC(=O)NC1CCCCC1 | – | – | -98.9 | – | –
CNC[C@H](CC1CCCCC1)NC[C@H](Cc1ccccc1)NCCC12CC3CC(CC(C3)C1)C2 | · | 31.6µM | -105.0 | · | –[8.37 µM]
COc1cc(=O)n2c(c1C(=O)N(C)Cc1nccs1)CCN(Cc1ccc(F)c(F)c1)CC2 | · | – | · | · | ·
CSc1nc2ccc3nc(NC(=O)C4COc5ccccc5O4)sc3c2s1 (stereo not given) | · | – | -78 | · | –
COc1cc(-c2nccc3[nH]nc(-c4ccncc4)c23)cc(OC)c1OC | · | · | – | · | ·
COCCn1c(SCC(=O)Nc2ccc(C(F)(F)F)cc2)nc2c([nH]c3ccccc32)c1=O | · | – | – | – | ·
Cc1ccc(NC(=O)Nc2ccc([N+](=O)[O-])cc2)nc1 | – | – | -70 | ? | –
CCn1c(SCC(=O)Nc2nc3ccc(C)cc3s2)nc2c(c1=O)SC(C)C2 (stereo not given) | ? | ? | · | – | 7.9µM
CC1(C(=O)NS(=O)(=O)c2cccc(C#N)c2)CCN1C(=O)Cc1ccccc1Cl (stereo not given) | · | – | – | · | ·
Cc1nn(C)c(C)c1CCC(=O)NC1CC(C)(C)Cc2c1cnn2-c1ccccc1 (stereo not given) | – | – | -69 | – | –
Cc1c(NC(=O)CN2C(=O)NC(C)(c3ccccc3Cl)C2=O)c(=O)n(-c2ccccc2)n1C (stereo not given) | – | – | · | ? | –
O=C(CCl)Nc1cn(-c2ccccc2)nc1-c1ccccc1 | 16µM | 20µM | -96 | 4.1µM | 2.8µM
O=[N+]([O-])c1ccc(Sc2ccncn2)c([N+](=O)[O-])c1 | · | 28µM | -86 | · | ·
COc1ccc(C2=NN(CC(=O)NCc3ccco3)C(=O)CC2)cc1 | – | – | – | – | –
COc1ccccc1C(=O)COC(=O)c1ccc(-n2cnnn2)cc1 | – | – | – | – | 10µM
SMILES | MARV entry inh | FMDV antiviral | HCMV antiviral | LASV entry inh | HCV inhibitor
Cc1cc2nc(-c3ccc(SCC(=O)Nc4ccc(S(=O)(=O)N5CCCC5)cc4)nc3)[nH]c2cc1C | 11.6µM | – | – | ? | ?
O=C(Nc1cc(Sc2nc3ccccc3s2)cc([N+](=O)[O-])c1)c1ccccc1F | ? | – | – | ? | 10µM
COc1cccc(NC(=O)Nc2cc(-c3cn4cccnc4n3)ccc2C)c1 | – | – | – | ? | ·
Cc1cc(NC(=O)c2ccccc2F)cc(C)c1OCC(=O)N1CCOCC1 | ? | – | -97.9 | – | –
C=C1CCN(c2ccc(C(=O)NCCC)cc2[N+](=O)[O-])CC1 | · | – | – | · | 10µM
COc1cc(C(=O)NC2CCCc3c2cnn3-c2ccccc2F)cc(OC)c1OC (stereo not given) | ? | ? | -62 | – | 8.9µM
c1ccc(CCc2ccncc2)cc1 | – | – | – | – | –
COC1(C#C[C@@H]2C=C[C@H](OC(C)=O)[C@@H](COC(C)=O)O2)CCCCC1 | – | · | · | ? | ·
COc1ccc(/C=C/c2cc[n+](C(=O)Cc3ccccc3)cc2)cc1 | – | ? | -107.8 | – | –
O=C(CC(=O)c1ccccc1)CC(O)(C=Cc1ccccc1)c1ccccc1 (stereo not given) | ? | – | – | – | –
CCCc1cc(N2CCN(c3ccccc3)CC2)n2cnnc2n1 | – | ? | ? | – | ·
